Hits are enriched below; roughly 11% of the tested compounds scored in any of these assays.
ALDH1A1 inh: inhibitors of human aldehyde dehydrogenase 1A1; Potency, µM (titrated, usually from 75.3 µM), hits mostly inhibitors; AID 1030; P00352; actives 7.3% (n = 220,000); Purified ALDH1A1, NADH fluorescence, propionaldehyde substrate; active = well fitted inhibition curve with a large enough effect, not every such curve was filed as active; inconclusive = small, poorly fitted or top-dose-only effect, or another doubt; inactive = no such curve, though single readings can be large or run the other way
IMPase Li cell: cell-permeable IMPase inhibitors with lithium potentiation; Potency, µM (series often up to 59.4 µM), usual class: inhibitors; AID 1457; actives 0.35% (n = 210,000); CHO-M1 cells, IP1 TR-FRET (IP-One), carbachol + lithium;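 also: IP1 builds up when IMPase is blocked and the TR-FRET signal falls; nearly all actives have a fitted effect of over 50% in size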
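Concentration–response in CHO-M1 cells, lithium-potentiated; 30 min at 37C. IP1 detected by competitive TR-FRET after 10 min lysis at RT. Hill-fitted AC50.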
PNC inhibitor: perinucleolar compartment assembly inhibition | actives 3.1% (n = 140,000) | PC3M PTB-GFP, PNC prevalence imaging, 16 h; stronger effect = lower value | activity change (PNC), negative = inhibition, % at 10 µM | AID 2417;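 active = readout at or below -70, meaning at least 70% loss of cells showing the perinucleolar compartment, a nuclear body marking cancer cells; inconclusive = readout between -30 and a set limit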
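Read-out is percentage of cells bearing a perinucleolar compartment, from automated 20x imaging of fixed, Hoechst-stained PC3M PTB-GFP cells. Cells were seeded 4 h, then exposed 16 h to compound (23 nl of library stock) in duplicate plates.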
HPGD inh: blocks human HPGD enzyme activity | purified HPGD, NADH fluorescence kinetic, PGE2 substrate | Potency, µM, usual class: inhibitors | actives 4.3% (n = 150,000) | AID 894; active = well fitted inhibition curve with a large enough effect, not every such curve was filed as active; inconclusive = small, poorly fitted or top-dose-only effect, or another doubt; inactive = no such curve, though single readings can be large or run the other way
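20 nM HPGD preincubated 15 min at room temperature with compound in 50 mM Tris-HCl pH 8, 0.01% Tween 20. Started with 1 mM NAD+ and 30 uM prostaglandin E2; NADH fluorescence (360/450 nm) read 5 times over 30-s intervals, last minus first.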
IMPase inh: cell-permeable inhibitors of inositol monophosphatase (IMPase); inhibition (IP1 accumulation), % at 46.1 µM; CHO-M1 cells, IP1 accumulation, HTRF TR-FRET ratio; 120,000 tested, under 10 active; P97697; active = well fitted curve in the direction sought with a large enough effect in the signal ratio, not every such curve was filed as active; inconclusive = small, poorly fitted or top-dose-only effect, or a change in a side signal; inactive = no such curve, though single readings can be large or run the other way; the % refers to the signal ratio;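 also: cells stimulated with carbachol in lithium chloride buffer; higher means more IMPase inhibition seen as more IP1 and lower FRET ratio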
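Cellular IMPase inhibition is scored as a rise in cytosolic IP1, detected by competitive TR-FRET between d2-labelled IP1 and a europium anti-IP1 antibody. M1-expressing CHO cells were stimulated with carbachol for 30 min at 37C, with lithium (50 mM LiCl) present in the buffer.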
ALOX12 inhib: inhibitors of human 12-lipoxygenase (ALOX12) | Potency, µM (doses to about 57.1 µM), hits mostly inhibitors | P18054 | actives 0.12% (n = 150,000) | purified 12-hLO, xylenol orange hydroperoxide absorbance; also: nearly all actives have a fitted effect of over 55% in size
Target sequence (P18054 whole entry, looked up): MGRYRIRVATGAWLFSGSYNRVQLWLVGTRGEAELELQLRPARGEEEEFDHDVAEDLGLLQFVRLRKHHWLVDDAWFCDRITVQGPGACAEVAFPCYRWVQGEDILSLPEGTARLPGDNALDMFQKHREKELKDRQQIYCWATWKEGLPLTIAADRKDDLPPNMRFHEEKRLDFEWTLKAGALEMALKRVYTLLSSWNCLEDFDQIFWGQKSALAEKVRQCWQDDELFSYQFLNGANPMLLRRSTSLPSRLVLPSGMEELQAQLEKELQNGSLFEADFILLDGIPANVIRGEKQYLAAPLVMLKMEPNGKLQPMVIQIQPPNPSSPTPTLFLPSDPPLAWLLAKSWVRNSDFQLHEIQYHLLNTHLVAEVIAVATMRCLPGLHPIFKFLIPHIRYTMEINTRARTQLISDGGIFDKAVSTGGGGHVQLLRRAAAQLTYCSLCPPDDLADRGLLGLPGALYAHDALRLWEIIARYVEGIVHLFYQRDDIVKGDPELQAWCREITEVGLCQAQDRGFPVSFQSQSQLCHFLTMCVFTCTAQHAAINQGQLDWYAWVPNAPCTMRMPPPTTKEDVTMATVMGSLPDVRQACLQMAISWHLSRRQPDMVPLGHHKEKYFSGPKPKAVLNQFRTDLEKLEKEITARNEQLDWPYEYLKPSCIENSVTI
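Hydroperoxide output read as Fe(III)-xylenol orange absorbance, 573-to-405 nm ratio, after 30 min reaction with 40 uM arachidonic acid. Enzyme: 150 nM purified human 12hLO, 15 min compound preincubation; 25 mM Hepes pH 7.0, room temperature.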
Numbers stand for hits; n = inactive; u = inconclusive; x = not tested or not shown; [ ] = another dose, or the depositor's remark. Unless noted, calls follow the shape of the dose curve; as a rule, active = well fitted curve in the direction sought with a large enough effect; inconclusive = small, poorly fitted or top-dose-only effect, or another doubt; inactive = no such curve, though single readings can be large; an effect the other way counts as inactive or inconclusive.

SMILES	ALDH1A1 inh	IMPase Li cell	PNC inhibitor	HPGD inh	IMPase inh	ALOX12 inhib
COc1cccc(C2CC(=O)Nc3cc(OC)c(OC)c(OC)c32)c1OC(C)C (stereo not drawn)	x	x	x	x	n	x
CCOC(=O)c1sc2ncn(C(C)C(=O)OCC)c(=O)c2c1C (stereo not drawn)	n	n	u	n	n	n
c1ccc(Cn2ncc3c(NCc4ccco4)ncnc32)cc1	u	x	-105.1	x	n	n
O=C(c1noc2c1CCc1ccccc1-2)N1CCc2ccccc2C1	u	n	n	16µM	n	n
Cc1ccc(C(=S)N2CCN(Cc3ccccc3)CC2)s1	14µM	n	x	x	x	x
CSc1c(CC(=O)Nc2ccccc2C(F)(F)F)n(Cc2ccccc2)c2ccccc12	n	n	-106	n	x	n
COCCN(C(=O)CNC(=O)c1ccco1)C(C(=O)NC1CCCC1)c1cccs1 (stereo not drawn)	n	n	-100	n	n	n
O=C(NCc1cccs1)c1cc(-c2cccc(Cl)c2)on1	n	n	-124	n	n	n
COC(=O)CSC1=C(C#N)C(c2ccccc2)CC(=O)N1 (stereo not drawn)	16µM	n	n	n	n	n
COc1ccc(-c2cc(C(F)(F)F)n3nc(C(=O)O)cc3n2)cc1OC	n	n	n	n	n	n
Cc1cccc(NC(=S)N2CCN(S(=O)(=O)c3cccc(F)c3)CC2)c1	n	n	x	x	x	x
COc1ccc(CNC(=O)CCCc2ccccc2)cc1	1.1µM	n	n	n	x	n
CC[C@H](CO)NCCN[C@H](CC)CO	n	n	-115	n	x	n
COCCn1c(=O)c(-c2ccc(Cl)cc2)nc2cnc(N(C)C)nc21	u	n	x	x	x	x
CCN(CC)C1=N/C(=C\c2ccc(OC)cc2)C(=O)N1c1ccccc1	u	n	n	n	x	n
COc1ccc(/C=C/C(=O)NCCCc2ccccc2)cc1	u	n	n	n	x	n
CN(Cc1cccs1)C(=O)/C=C/c1ccccc1[N+](=O)[O-]	3.2µM	n	x	x	x	x
COc1ccc(N2CCN(C3CC(=O)N(C)C3=O)CC2)cc1 (stereo not drawn)	n	n	n	n	n	n
Cc1ccc(C)c(Nc2nnc(-n3nc(C)cc3C)c3ccccc23)c1	x	x	x	x	n	x
COc1ccc(Cl)cc1NC(=O)CSC1=Nc2ccccc2C2=NC(CC(=O)NC3CCCCC3)C(=O)N12 (stereo not drawn)	x	x	x	x	n	x
CCn1cc(C(=O)NCc2ccccn2)c(=O)c2cc(F)c(N3CCN(C)CC3)cc21	u	n	n	n	n	n
O=C(NNC1=NCCC1)c1cccc(S(=O)(=O)N2CCOCC2)c1	n	n	n	n	n	n
COc1ccc2c(c1)C(=O)[C@@H](OC(=O)NS(=O)(=O)c1ccc(F)cc1)[C@H](c1ccc(OC)c(Br)c1)O2	n	n	x	n	x	x
COC(=O)[C@@]1(Cc2ccccc2)[C@H]2c3cc(C(=O)N4CCCC4)[nH]c3C[C@H]2CN1C(=O)c1ccccc1	n	n	x	n	x	n
O=C(NCc1ccco1)c1ccc(=O)oc1	n	x	-82.9	x	n	n
SMILES	ALDH1A1 inh	IMPase Li cell	PNC inhibitor	HPGD inh	IMPase inh	ALOX12 inhib
O=C(CSc1nc2ncc(Br)cc2[nH]1)Nc1ccc2c(c1)OCO2	25.1µM	x	n	x	n	n
COC(=O)CNC(=O)C1(CC(C)C)C=CCN1C(C)=O (stereo not drawn)	n	n	x	n	x	n
CC1(C)OC(=O)C(=CNCC(O)c2ccccc2)C(=O)O1 (stereo not drawn)	11µM	n	n	n	n	n
Cc1ccccc1OCCn1c(=N)n(C(C)C)c2ccccc21	x	x	x	x	n	x
CN(C)CCCn1cnc2cc(Cl)c(Cl)cc21	n[13.5 µM]	n	x	n	x	n[11.4 µM]
Cc1cc(N2CCC(C)CC2)nc(-n2nc(C)cc2C)n1	n	n	-96	n	n	n
COc1ccc(N2C(=O)CC(N3CCN(c4nc5ccccc5s4)CC3)C2=O)cc1 (stereo not drawn)	25µM	n	n	n	u	n
COCCCNC(=S)Nc1ccc(N2CCCCC2)cc1	n	n	x	x	x	x
c1ccc2c(CC3NCCN3)cccc2c1	n[13.5 µM]	n	x	n	x	n[11.4 µM]
O=C(c1ccc(CSc2ccc(Cl)cc2)cc1)N1CCCC1	u	n	x	x	x	x
Cc1ccc(NC(=O)/C=C\C(=O)NCC(=O)O)cc1C	5.01µM	n	n	n	x	n
Cc1nc2c(c(-c3ccccc3)c1C#N)C(=O)c1ccccc1-2	u	n	n	n	n	n
COC(=O)c1cc(CSc2nc3ccccc3[nH]2)oc1C	n	n	n	n	n	n
CN(C)C(=O)c1ccc(-c2nc(N(C)Cc3ccco3)c3ccccc3n2)cc1	u	n	x	12.6µM	x	n
CCOc1ccc(NC(=O)CSc2nc3ccccc3c(=O)n2CCCC(=O)NCCCN2CCCC2=O)cc1	7.9µM	n	x	x	x	x
O=c1cnc2cnc(N3CCOCC3)nc2n1Cc1ccc(F)cc1	u	n	x	u	x	n
COC(=O)C(C(=O)OC)C1c2ccccc2C=C(C)N1C(=O)OC (stereo not drawn)	n[13.5 µM]	n	x	n	x	n[11.4 µM]
CC(=O)N1CCN(c2ccccc2NC(=O)c2ccc(-c3cccc([N+](=O)[O-])c3)o2)CC1	14µM	n	x	x	x	x
O=S(=O)(Cc1ccccc1)NCC1CCCN(Cc2cccc3nonc23)C1 (stereo not drawn)	10µM	n	x	x	x	x
CCC(NC(=O)CCl)c1ccc(C)cc1 (stereo not drawn)	8.9µM	n	x	x	x	x
Cc1ccc(S(=O)(=O)n2nc(OC(=O)C3CCCCC3)cc2N)cc1	u	n	n	n	n	n
COc1cccc2cc(C(=O)NCc3ccco3)c(=Nc3ccc(C(=O)O)cc3)oc12	16µM	n	u	u	n	n
COc1ccc(-c2nc3cnc(Oc4ccccc4)nc3n(C3CC3)c2=O)cc1	u	u	x	u	x	n
CCCCn1c(-c2cc(Cl)ccc2OC)n[nH]c1=S	u	n	n	28.2µM	n	n
COc1ccc(Oc2ncc3nc(-c4cccs4)c(=O)n(Cc4cccs4)c3n2)cc1	n	n	x	n	x	n
COc1ccc(C/C(N)=N/OC(C)=O)cc1OC	n	n	u	n	x	n
O=C(NNC(=S)Nc1ccc(Cl)cc1Cl)c1ccncc1	3.16µM	n	n	u	n	n
Oc1c(N=NC(=S)Nc2ccccc2F)c2ccccc2n1Cc1ccccc1	20µM	n	x	x	x	x
COc1cccc(CNc2ccc3nc(-c4ccc(N)cc4)c(OC)n3n2)c1	n	n	x	n	n	n
O=C(Cn1nc(-c2ccc(Cl)cc2)c2ccccc2c1=O)Nc1cccc(C(F)(F)F)c1	x	x	x	x	n	x

High-throughput results deposited in PubChem BioAssay by National Center for Advancing Translational Sciences (NCATS).
